Rows were chosen to be rich in hits. Some 1.7% of all compounds tested hit in one or more screens of this group.
RGS4 inh = blocks human RGS4-accelerated GTP hydrolysis; P49798; Transcreener GDP fluorescence polarization, RGS4-accelerated GTP hydrolysis; Potency, µM (top dose mostly 114 µM), for inactives: top-dose activity change, negative = inhibition, actives largely listed as inhibitors; hit rate 0.039% among 390,000; note: % is set by controls: 0 for no effect and ±100 for the full control effect; nearly all actives have a fitted effect of over 75% in size
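MLSMR compounds (23 nl, pin-transferred) preincubated 10 min at room temperature with a 500nM (2x) first reagent, then RGS4 at 900nM (2x) plus Transcreener GDP mix added; fluorescence polarization (620/688 nm) read before and after 90 min at 30 °C.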
GLP1R inv ag = inverse agonists of human GLP-1 receptor; HEK293 GLP-1R CRE-luciferase, luminescence, 24 h; GLP-1R form is constitutively active; Potency, µM (series often up to 38.3 µM), for inactives: top-dose activity change, negative = inhibition, usual class: inhibitors; hit rate 1.6% among 410,000; AID 624417; note: % is set by controls: 0 for no effect and ±100 for the full control effect; nearly all actives have a fitted effect of over 55% in size
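qHTS in 1536-well format: reporter HEK293 cells expressing constitutive GLP-1R activity in DMEM + 10% Nu serum, 24 hr with compounds at 37 deg C, luminescence read after 12 min with detection reagent.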
HEK293 tox = cytotoxicity counter-screen for GLP-1 receptor inverse agonists; HEK293 cAMP-luciferase reporter cells, luminescence, 24 h; Potency, µM (doses to about 38.3 µM), for inactives: top-dose activity change, negative = inhibition, actives largely listed as inhibitors; hit rate 0.13% among 410,000;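 note: loss of luciferase light is scored as toxicity; % is set by controls: 0 for no effect and ±100 for the full control effect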
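Step one: seed cells (200 cells/uL, DMEM with 10% Nu serum, 1% pen-strep). Step two: 12-hour incubation at 37 deg C. Step three: pin 23 nL compound, incubate 24 hr. Step four: add luciferase reagent, read luminescence 12 min later.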
PTHR1 agonist = agonists of human PTHR1 parathyroid hormone receptor; Potency, µM (highest dose often 115 µM), without a hit: at the top dose activation, actives largely listed as activators; AID 743266; HEK293 GP2 PTHR1 cells, GloSensor cAMP luminescence, 1 h; hit rate 0.075% among 410,000; note: nearly all actives have a fitted effect of over 55% in size
Target sequence (Q03431 whole entry, looked up): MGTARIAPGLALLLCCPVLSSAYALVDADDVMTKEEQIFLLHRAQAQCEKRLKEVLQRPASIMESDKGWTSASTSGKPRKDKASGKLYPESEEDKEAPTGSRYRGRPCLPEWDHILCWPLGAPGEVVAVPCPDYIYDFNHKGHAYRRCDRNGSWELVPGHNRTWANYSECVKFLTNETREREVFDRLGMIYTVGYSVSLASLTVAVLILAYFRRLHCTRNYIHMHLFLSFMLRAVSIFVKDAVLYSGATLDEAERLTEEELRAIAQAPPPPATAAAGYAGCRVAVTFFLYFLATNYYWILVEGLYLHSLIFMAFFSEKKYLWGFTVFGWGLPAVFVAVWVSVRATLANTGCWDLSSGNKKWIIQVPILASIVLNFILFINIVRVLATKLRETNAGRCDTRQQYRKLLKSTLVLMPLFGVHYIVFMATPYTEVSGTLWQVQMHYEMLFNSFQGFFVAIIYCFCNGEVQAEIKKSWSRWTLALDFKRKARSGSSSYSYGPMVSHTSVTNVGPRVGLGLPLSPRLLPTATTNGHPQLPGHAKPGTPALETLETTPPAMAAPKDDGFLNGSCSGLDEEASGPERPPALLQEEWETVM
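HEK-293-derived GP2 cells expressing PTHR1 and a GloSensor cAMP reporter, 3,000/well, plated overnight, given luciferin plus IBMX (each 0.5 mM as added) for 1 h at 37 °C, then compound for 1 h at 37 °C. Luminescence was read after 15 min at room temperature.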
GLP1R ag = GLP-1 receptor (human) agonism | HEK293 GLP-1R CRE-luciferase, luminescence, 4-6 h; cells express a hypersensitive GLP-1R form | Potency, µM (titrated, usually from 45.6 µM), for the others: top-dose activation, actives largely listed as activators | hit rate 0.007% among 380,000; note: % of control where 0% means no effect
* marks the source's active call; other numbers are inactive results; [ ] = dose if it differs, or a comment. Calls come from the whole dose curve; as a rule, active = well fitted curve in the direction sought with a large enough effect; inconclusive = small, poorly fitted or top-dose-only effect, or another doubt; inactive = no such curve, though single readings can be large; an effect the other way counts as inactive or inconclusive. Potency is the fitted concentration of half-maximal effect.

N#CC1(Nc2ccc(Br)cc2)CCCC1 was read as RGS4 inh -11%, GLP1R inv ag -17%, HEK293 tox 0%, PTHR1 agonist inactive and GLP1R ag 10%.
Screening Cc1ccc(Cl)cc1N1CCN(C(=O)c2ccc3c(c2)N(Cc2ccc(F)cc2)CCS3)CC1 returned RGS4 inh 1%, GLP1R inv ag inconclusive, HEK293 tox 0% and PTHR1 agonist inactive.
For C=CC(=O)c1ccc(CCCCCC)cc1 the results were RGS4 inh 2.7µM*.
For CC1CCCCC1NC(=O)CO/N=C/c1ccccc1OC(F)F (stereo not given) the results were RGS4 inh -10%, GLP1R inv ag 10µM*, HEK293 tox 0%, PTHR1 agonist -16% and GLP1R ag 25%.
Cc1ccc(OCc2cc(C(=O)N3CCC(C(O)C(C)C)CC3)no2)cc1C (stereo not given) was read as RGS4 inh -6%, GLP1R inv ag 11µM*, HEK293 tox -15%, PTHR1 agonist -19% and GLP1R ag 9%.
COc1ccc(-c2ccc(/C=N/NC(=O)Cc3nnc(N)s3)o2)cc1Cl was read as RGS4 inh -3%, GLP1R inv ag 11µM*, HEK293 tox -44%, PTHR1 agonist -5% and GLP1R ag -4%.
For Cc1ccc(Nc2c(-c3ccc(C)cc3)nc3c(C)cccn23)cc1 the results were RGS4 inh -18%, GLP1R inv ag 10µM*, HEK293 tox -16% and PTHR1 agonist -4%.
`COc1ccc(C)cc1NC(=O)CCCN1C(=O)C(c2ccccc2)Oc2cccnc21` (stereo not given) gave RGS4 inh 38%, GLP1R inv ag 10µM*, HEK293 tox 0%, PTHR1 agonist -25% and GLP1R ag 29%.
CC(=O)Nc1ccc(Nc2nc(Nc3ccc(Cl)cc3)nc(N3CCOCC3)n2)cc1 was read as RGS4 inh -2%.
`COc1ccc(-c2noc(-c3ccc(NCCc4ccccc4)c([N+](=O)[O-])c3)n2)cc1OC` gave RGS4 inh -9%, GLP1R inv ag 17%, HEK293 tox 5% and PTHR1 agonist inactive.
`CCc1ccc(NCc2cc3cc4c(cc3n(CC(=O)Nc3ccc(Cl)cc3)c2=O)OCO4)cc1` gave RGS4 inh -22%, GLP1R inv ag 4%, HEK293 tox 5%, PTHR1 agonist -24% and GLP1R ag -6%.
Screening COCCNC(=S)N/N=C(\C)c1ccc(O)cc1 returned RGS4 inh -35%, GLP1R inv ag -21%, HEK293 tox inconclusive, PTHR1 agonist inactive and GLP1R ag 5%.
For C=C(C(=O)c1ccccc1)C(NC(C)(C)C)c1ccccc1 (stereo not given) the results were RGS4 inh -30%, GLP1R inv ag 5µM*, HEK293 tox 5µM*, PTHR1 agonist -39% and GLP1R ag -23%.
For CCOC(=O)[C@]12CCCC=C1N(CCc1ccc(OC)c(OC)c1)C(=O)[C@H](CC(=O)NCCCCc1ccccc1)C2 the results were GLP1R inv ag 10µM*, HEK293 tox -27% and PTHR1 agonist 3%.
Screening CCOC(=O)c1cc(-c2ccccc2)sc1NC(=O)C(C)N1C(=O)NC(C)(c2ccc(Cl)cc2)C1=O (stereo not given) returned RGS4 inh -22%, GLP1R inv ag 5.6µM*, HEK293 tox 6%, PTHR1 agonist -11%[57.5 µM] and GLP1R ag -5%.
Screening Cc1cccc(Cn2c(C)c(CNC3CCCCC3)c(C(=O)O)c2C)c1 returned RGS4 inh -25%, GLP1R inv ag 4%, HEK293 tox 3% and PTHR1 agonist inactive.
For COCCCNc1ccn2nc(-c3ccccc3)cc2n1 the results were GLP1R inv ag 4µM*, HEK293 tox -5%, PTHR1 agonist -55% and GLP1R ag -6%.
For Nc1nc(SCc2ccccc2)c2ncn(Cc3ccccc3)c2n1 the results were RGS4 inh 11%, GLP1R inv ag 7.9µM*, HEK293 tox -1%, PTHR1 agonist -36% and GLP1R ag 23%.
Screening COc1cc(C(=O)N2CCc3ccccc32)cc(OC)c1OC returned RGS4 inh 24%, GLP1R inv ag -27%, HEK293 tox -4%, PTHR1 agonist inactive and GLP1R ag -4%.
Screening COc1ccc(Cl)cc1NC(=O)c1cc2c(=O)n3ccccc3nc2s1 returned RGS4 inh inconclusive, GLP1R inv ag 1%, HEK293 tox 33% and PTHR1 agonist -18%.
COc1cc(CN2CC(=O)N(c3ccc(C)cc3)C2=S)cc(OC)c1OC was read as RGS4 inh -5%, GLP1R inv ag -18%, HEK293 tox 1%, PTHR1 agonist -62% and GLP1R ag -1%.
For O=C(Nc1nnc([C@H]2C[C@H](O)[C@@H](CO)O2)s1)Nc1ccccc1C(F)(F)F the results were GLP1R inv ag 7%, HEK293 tox -4%, PTHR1 agonist -24% and GLP1R ag 0%.
`COc1ccc(C2=Nn3c(nnc3-c3ccncc3)SC2)cc1OC` gave RGS4 inh -22%, GLP1R inv ag 0%, HEK293 tox 4%, PTHR1 agonist inactive and GLP1R ag inconclusive.
COc1cc(CNCCN2CCOCC2)ccc1OCc1ccc(Cl)cc1Cl was read as RGS4 inh -26%, GLP1R inv ag 3.2µM*, HEK293 tox -29%, PTHR1 agonist inactive and GLP1R ag -12%.
`O=C(N/N=C/c1cccc(Oc2ccccc2)c1)c1cccc(Br)c1` gave RGS4 inh 1%, GLP1R inv ag 8.9µM*, HEK293 tox -35%, PTHR1 agonist -23%[57.5 µM] and GLP1R ag -5%.
COc1ccccc1N(CC(=O)NCc1ccccc1)S(=O)(=O)c1cccs1 was read as GLP1R inv ag 8%, HEK293 tox 5%, PTHR1 agonist -24% and GLP1R ag 5%.
Screening CC(C)(C)NCC(O)COc1ccccc1C(C)(C)C (stereo not given) returned RGS4 inh -6%, GLP1R inv ag 7.9µM*, HEK293 tox -6%, PTHR1 agonist inactive and GLP1R ag -1%.

Screening data deposited in PubChem by National Center for Advancing Translational Sciences (NCATS).
